The source made the active and inactive calls.
Key:
Albumin (Bos taurus) = Albumin (Bos taurus) (UniProt P02769); experiment: bovine serum albumin binders on microarray, profiling panel, artefact control for SMM control protein annotation, biochemical, small-molecule microarray, Alexa647 label, 635/667 nm fluorescence (AID 1118); conditions: BSA-A647 binding, fluorescence 635 nm, higher = more signal;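 note: score merges 667 nm emission intensity and signal-to-noise per printed compound spot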
[1] = small-molecule microarray binders of probe aXIP, primary screen, biochemical, NeuroSMM set, 635/667 nm fluorescence (AID 1119); conditions: higher = more signal, called active from +8 up or from −8 down;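 note: probe is the protein aXip251-270 applied at 1 µg/mL to compound-printed slides; binding of probe to printed compounds measured as 667 nm fluorescence plus signal to noise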
[2] = small-molecule binders of probe aNOTCH3, primary screen, biochemical, small-molecule microarray, 635/667 nm fluorescence (AID 1120); conditions: higher = more signal;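 note: probe is a biotin-tagged antibody raised against NOTCH3 rather than NOTCH3 protein; score merges spot fluorescence near 667 nm with spot signal to noise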
[3] = small-molecule binders of probe aNOTCH2, primary screen, biochemical, small-molecule microarray, 635/667 nm fluorescence (AID 1121); conditions: higher = more signal;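 note: score merges feature fluorescence read at 667 nm with its signal to noise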
[4] = molecular target: Carbonic anhydrase 2 (Homo sapiens) (UniProt P00918); experiment: CAII small-molecule binders, profiling panel, biochemical, small-molecule microarray, Alexa647-labelled CAII (AID 1122); conditions: CAII-A647 binding fluorescence, higher = more signal
[5] = COS7 lysate on small-molecule microarray, probe aHis, 635 nm (AID 1123); conditions: COS7 cell lysate, fluorescence, higher = more signal;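 note: z-score combines 667nm fluorescence intensity with signal-to-noise per printed compound spot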
[6] = compound binding in COS7 lysate, probe aLAP1, primary screen, cell lysate, small-molecule microarray (AID 1124); conditions: probe aLAP1, fluorescence, higher = more signal;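 note: lysate comes from COS7 cells expressing LAP1 and is applied at 0.3 µg/mL; score merges spot fluorescence near 667 nm with signal-to-noise over triplicate slides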
Sam68 (KHDRBS1) = experiment: Sam68 small-molecule binders, primary screen, biochemical, small-molecule microarray, 635 nm fluorescence (AID 1125); conditions: small-molecule microarray binding, higher = more signal;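 note: score merges 667 nm channel intensity with signal to noise over triplicate slides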
[7] = tested on: Chordin-like protein 2 (CHRDL2); experiment: CHRDL2 small-molecule binders, primary screen, biochemical, small-molecule microarray, 635 nm fluorescence (AID 1126); conditions: small-molecule microarray binding, fluorescence 635 nm; higher = more signal;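 note: printed compound slides probed with Chrdl2 protein at 4 µg/mL for 1 h at 4 C; score merges 667 nm emission intensity with signal to noise over three replicate slides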
[8] = molecular target: Concanavalin-A (Canavalia ensiformis) (UniProt P02866); experiment: ConA small-molecule binders, primary screen, artefact control for SMM control protein annotation, biochemical, small-molecule microarray, Alexa647 label, 635 nm (AID 1127); conditions: ConA-A647 binding fluorescence, higher = more signal;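 note: z combines 667 nm emission intensity with signal-to-noise across three replicate slides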
Sequence of Concanavalin-A (Canavalia ensiformis) (P02866 whole entry, looked up): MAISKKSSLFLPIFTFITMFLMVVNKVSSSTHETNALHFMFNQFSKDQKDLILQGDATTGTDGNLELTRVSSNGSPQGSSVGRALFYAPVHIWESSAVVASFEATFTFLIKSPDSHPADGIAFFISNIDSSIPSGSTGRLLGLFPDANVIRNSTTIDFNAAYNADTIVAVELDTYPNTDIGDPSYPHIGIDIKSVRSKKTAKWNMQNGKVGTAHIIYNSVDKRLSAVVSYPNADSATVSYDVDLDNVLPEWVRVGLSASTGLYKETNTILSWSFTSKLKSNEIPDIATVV

Sequence of Albumin (Bos taurus) (P02769 whole entry, looked up): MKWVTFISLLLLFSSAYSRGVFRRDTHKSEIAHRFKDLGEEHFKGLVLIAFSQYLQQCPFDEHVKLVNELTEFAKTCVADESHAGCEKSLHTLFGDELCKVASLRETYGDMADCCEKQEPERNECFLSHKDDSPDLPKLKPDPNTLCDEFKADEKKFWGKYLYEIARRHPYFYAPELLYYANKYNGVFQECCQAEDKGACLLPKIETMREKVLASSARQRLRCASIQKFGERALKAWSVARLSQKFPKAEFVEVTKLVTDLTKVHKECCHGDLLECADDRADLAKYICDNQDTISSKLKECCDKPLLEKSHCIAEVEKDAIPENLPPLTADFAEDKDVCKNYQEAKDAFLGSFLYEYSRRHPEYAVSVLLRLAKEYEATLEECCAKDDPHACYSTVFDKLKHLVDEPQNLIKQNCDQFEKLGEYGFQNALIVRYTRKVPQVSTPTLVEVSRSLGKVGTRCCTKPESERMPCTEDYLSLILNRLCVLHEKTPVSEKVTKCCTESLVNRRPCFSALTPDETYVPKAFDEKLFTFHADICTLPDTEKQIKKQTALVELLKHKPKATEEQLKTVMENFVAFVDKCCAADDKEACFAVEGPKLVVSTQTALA

| Compound | composite z-score (Albumin (Bos taurus)) | composite Z-score [1] | composite z-score [2] | composite z-score [3] | composite z-score [4] | composite z-score [5] | composite z-score [6] | composite z-score (Sam68 (KHDRBS1)) | composite z-score [7] | composite z-score [8] |
| --- | --- | --- | --- | --- | --- | --- | --- | --- | --- | --- |
| CC(C)C[C@@H]1NC(=O)[C@H]2C[C@@H](C(=O)NCCCCCCNC(=O)CS)[C@@H](c3cccc(OCCO)c3)N2C1=O | -0.641 | 0.156 (inactive) | 0.0493 | -0.132 | 0.338 | 1.68 | 0.995 | 1.22 | 1.41 | 1.17 |
| COC(=O)c1ccc(C23CC2(C(NP(=O)(c2ccccc2)c2ccccc2)c2ccccc2)C3)cc1 (stereo not given) | 0.982 | 0.117 (inactive) | 0.325 | 0.359 | 0.819 | 2.8 | 1.02 | 0.921 | -1.12 | 0.484 |
| N#Cc1ccc(NN2C(C(O)C3CCCCC3)C=CC3C(=O)N(c4ccccc4)C(=O)C32)cc1 (stereo not given) | 0.919 | 0.417 (inactive) | 0.459 | 0.0636 | 0.184 | 2.62 | 0.236 | 1.29 | -0.915 | 1.21 |
| [N-]=[N+]=NCc1ccccc1C[C@]1(C(=O)O)N=C(c2ccc(OCCCO)cc2)O[C@H]1c1ccccc1CN=[N+]=[N-] | 0.938 | -0.313 (inactive) | -0.027 | -0.011 | 0.696 | 2.7 | 0.513 | 1.34 | -0.69 | 1.17 |
| [N-]=[N+]=Nc1ccccc1[C@@H]1OC(c2ccc(OCCCO)cc2)=N[C@]1(CCS(=O)(=O)c1ccccc1)C(=O)N1CCOCC1 | 0.815 | 0.167 (inactive) | 0.287 | 0.0263 | 0.618 | 2.89 | 0.483 | 1.29 | -0.535 | 1.1 |
| Cc1c(NC(=O)CC#N)c(=O)n(-c2ccccc2)n1C | 0.407 | 0.676 (inactive) | 0.0876 | -0.193 | -0.064 | 0.0776 | 0.037 | 0.529 | 0.563 | 0.0636 |
| O=C1OCCC=C[C@H]2OC34C=CCN(Cc5ccccc5)C(=O)[C@H]3N(CCCCCCO)C(=O)[C@@H]4C12 (stereo not given in full) | -0.0045 | 0.0421 (inactive) | -0.241 | -0.171 | 0.898 | 1.2 | 0.0054 | 0.409 | -1.02 | -0.745 |
| CC(C)c1ccc(NN2C(C(O)c3cccc(O)c3)C=CC3C(=O)N(c4ccccc4)C(=O)C32)cc1 (stereo not given) | 1 | 1 (inactive) | 0.374 | 0.0572 | 0.798 | 2.53 | 0.279 | 1.35 | -0.678 | 1.14 |
| CN(C)CCCCNC(=O)[C@H]1C[C@H]2C(=O)N[C@@H](Cc3ccccc3)C(=O)N2[C@H]1c1ccc(O)cc1 | 0.356 | 0.124 (inactive) | 0.143 | -0.0684 | 0.158 | 0.538 | 0.263 | 1.3 | 0.956 | 0.863 |
| COc1ccc([Si](C)(C)[C@H]2[C@H](CC(=O)N(CCO)Cc3ccccc3)O[C@@]3(C(=O)N(Cc4cccc(N5CCC5=O)c4)c4ccccc43)[C@@H]2C)cc1 | 0.378 | 4.59 (inactive) | -0.0802 | -0.154 | 0.454 | 1.12 | 0.782 | 1.01 | 1.1 | 1.11 |
| C=CCC(OC(C)=O)[C@@H]1[C@@H](N(Cc2cccc3ccccc23)C(=O)c2cccc3ccccc23)c2cc(OCCCO)ccc2N1C(=O)c1ccc2ccccc2n1 (stereo not given in full) | -0.0648 | 0.639 (inactive) | 0.0556 | -0.0323 | -0.12 | 0.656 | -0.342 | -0.0153 | 0.366 | -0.0505 |
| C=CC(=C)C1=CCO[C@@H]1[C@H]1CCCN1S(=O)(=O)c1ccccc1[N+](=O)[O-] | 0.656 | 0.0499 (inactive) | 0.117 | -0.0926 | 0.481 | 0.158 | -0.262 | 0.471 | 1.04 | 1.1 |
| COC(=O)C(CC#Cc1ccc2c(c1)[C@]1(C(=O)N2)[C@H](c2ccc(OCCO)cc2)N2[C@H](c3ccccc3)[C@H](c3ccccc3)OC(=O)[C@H]2[C@@H]1C(=O)NC[C@H](O)c1ccccc1)C(=O)OC | 0.819 | 0.0996 (inactive) | 0.0556 | -0.115 | 0.497 | 1.97 | -0.131 | 1.29 | -0.28 | 1.14 |
| COCCOC(=O)N1C(=O)[C@@]2(c3cc(C#CCNC(N)=O)ccc31)[C@H](c1ccc(OCCO)cc1)N1[C@H](c3ccccc3)[C@H](c3ccccc3)OC(=O)[C@H]1[C@@H]2C(=O)N1CCc2cc(OC)c(OC)cc2C1 | -1.03 | -0.0505 (inactive) | 0.112 | -0.0349 | 0.22 | 0.592 | 0.127 | 0.498 | 0.756 | 0.878 |
| [N-]=[N+]=NCc1ccccc1[C@@H]1OC(c2ccc(OCCCO)cc2)=N[C@]1(Cc1ccccc1N=[N+]=[N-])C(=O)NCc1ccccc1 | 0.753 | -0.0079 (inactive) | 0.111 | 0.0427 | 0.42 | 1.25 | 0.272 | 1.26 | 0.16 | 0.815 |
| CCOC(=O)C[C@H]1[C@H](OC(=O)c2ccc(-c3ccccc3)cc2)[C@@H](NC(=O)Cc2ccc(OC)cc2)c2cc(OCCCO)ccc2N1C(=O)c1ccc2ccccc2n1 | 0.647 | -1.15 (inactive) | 0.0408 | -0.0288 | 0.19 | 1.24 | 0.561 | 0.891 | -0.62 | 0.762 |

| Compound | composite z-score (Albumin (Bos taurus)) | composite Z-score [1] | composite z-score [2] | composite z-score [3] | composite z-score [4] | composite z-score [5] | composite z-score [6] | composite z-score (Sam68 (KHDRBS1)) | composite z-score [7] | composite z-score [8] |
| --- | --- | --- | --- | --- | --- | --- | --- | --- | --- | --- |
| COC(=O)C1=CC(CCCO)=CC(C2CC2)N(Cc2sc3ccccc3c2Cl)C=C1C(=O)OC (stereo not given) | 0.932 | 0.408 (inactive) | 0.224 | -0.0209 | 0.817 | 1.55 | 1.01 | 1.3 | -0.236 | 0.949 |
| C=C(CCCC)C(=O)CC[C@H](OC(=O)c1cccnc1)c1cccc(OCCO)c1 | -0.39 | 0.087 (inactive) | -0.0242 | -0.14 | 0.771 | -0.112 | 0.0948 | 0.269 | 0.225 | -0.106 |
| CCCC[C@H]1OB(O)C[C@H]2C1=C(C)C[C@H]1C(=O)N(Cc3ccccc3)C(=O)[C@H]12 | 0.067 | 0.252 (inactive) | -0.0613 | -0.126 | 0.38 | 0.257 | -0.361 | 0.663 | 0.472 | 0.546 |
| CC(=O)NCCCC[C@@H]1NC(=O)[C@H]2C[C@@H](C(=O)NCCCCCC[N+](C)(C)C)[C@@H](c3cccc(OCCO)c3)N2C1=O | 0.0306 | 0.526 (inactive) | 0.15 | -0.106 | 0.607 | 1.19 | -0.165 | 1.04 | 1.45 | 0.904 |
| COCCOC(=O)N1C(=O)[C@@]2(c3cc(C#CC4=CCCCC4)ccc31)[C@H](C(=O)N1CCc3cc(OC)c(OC)cc3C1)[C@H]1C(=O)O[C@H](c3ccccc3)[C@H](c3ccccc3)N1[C@@H]2c1ccccc1OCCO | -0.092 | -0.243 (inactive) | -0.068 | -0.118 | -0.0205 | -0.0785 | 0.498 | 0.6 | 1.03 | 1.07 |
| CCOC(=O)C1=C[C@@H](CC)N(S(=O)(=O)c2ccc(C)cc2)[C@H]1c1ccccc1 | 0.874 | 0.339 (inactive) | 0.0539 | 0.0572 | 0.526 | 1.35 | 0.83 | 1.29 | 0.0777 | 1.1 |
| O=C1OCCC=C[C@H]2OC34C=CCN(Cc5ccccc5)C(=O)[C@H]3N(CCCO)C(=O)[C@@H]4C12 (stereo not given in full) | 0.117 | -0.241 (inactive) | -0.275 | -0.164 | 0.897 | 0.0967 | -0.322 | -1.22 | -0.229 | -0.731 |
| NCCCCCCNC(=O)[C@H]1C[C@H]2C(=O)NCC(=O)N2[C@H]1c1cccc(OCCO)c1 | -0.512 | 0.727 (inactive) | -0.0311 | -0.153 | 0.536 | 1.07 | 0.295 | 1.29 | 1.37 | 1.1 |
| C=CCNC(=O)[C@@H]1[C@H]2C(=O)O[C@H](c3ccccc3)[C@H](c3ccccc3)N2[C@H](c2ccc(OCCO)cc2)[C@@]12C(=O)Nc1ccccc12 | 0.507 | -0.551 (inactive) | 0.0773 | -0.157 | 0.692 | 1.91 | 0.262 | 1.29 | 0.228 | 1.11 |
| O=C1OCCC=C[C@H]2OC34C=CCN(Cc5ccccc5)C(=O)[C@H]3N(CCCCCO)C(=O)[C@@H]4C12 (stereo not given in full) | 0.863 | 0.452 (inactive) | -0.28 | -0.173 | 0.763 | 2.1 | 0.743 | 0.954 | -1.32 | -0.262 |
| CCCNC(=O)[C@@H]1c2ccccc2C(=O)N(Cc2ccccc2)[C@H]1c1ccc(CO)cc1 | -0.271 | 0.842 (inactive) | 0.0631 | -0.0715 | 0.202 | 1.1 | -0.036 | 0.22 | -0.592 | 1.01 |
| O=C(NCc1ccccc1)[C@]1(CCS(=O)(=O)c2ccccc2)N=C(c2ccc(OCCCO)cc2)O[C@@H]1c1ccccc1 | 0.714 | 0.235 (inactive) | 0.296 | -0.048 | 0.555 | 0.751 | 0.379 | 1.31 | 0.205 | 1.08 |
| C=CCOC(=O)[C@@H]1[C@H]2C(=O)O[C@H](c3ccccc3)[C@H](c3ccccc3)N2[C@H](c2ccc(OCCOC(=O)[C@@H]3C[C@@H]4C(=O)NCC(=O)N4[C@@H]3c3cccc(OCCO)c3)cc2)[C@@]12C(=O)Nc1ccc(I)cc12 | -0.991 | -0.0135 (inactive) | -0.0835 | -0.0242 | 0.501 | 1.59 | 0.875 | 1.3 | 0.926 | 0.964 |
| CCCCCCCCCCC(O)C1C=CC2C(=O)N(Cc3ccccc3)C(=O)C2N1n1cnnc1 (stereo not given) | 0.834 | 0.797 (inactive) | 0.435 | 0.0605 | 0.485 | 1.1 | 0.687 | 1.11 | -0.686 | 1.04 |
| CC(C)NC(=O)[C@@H]1c2ccccc2C(=O)N(Cc2ccccc2Cl)[C@H]1c1ccc(CO)cc1 | 0.07 | 0.757 (inactive) | -0.205 | -0.121 | 0.651 | 1.29 | 0.661 | 1.03 | -0.296 | -0.0903 |
| CCCCCN1CC=CC23O[C@@H]4C=CCOC(=O)[C@@H]4[C@H]2C(=O)N(CCCO)[C@@H]3C1=O (stereo not given in full) | 1.02 | 1.01 (inactive) | -0.245 | -0.155 | 0.851 | 2.39 | 0.937 | 1.28 | -0.205 | 0.221 |

From PubChem BioAssay
